# Experimental data reported in the supplement of paper PMC11001985.
# A number with no mark means an inactive call.
# Target: HSP90AA1 (UniProt P07900)
# Experiment: lysine labeling ratio R10:1 (500 µM / 50 µM probe), SILAC-ABPP in living cells; higher = lower intrinsic lysine reactivity toward the probe, active = 2 or less
# Settings: HeLa, probe concentrations 500 vs 50 µM
# Method: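 Living HeLa cells (SILAC light/heavy) in PBS at room temperature were labeled with 50 µM versus 500 µM of the lysine-reactive, reductant-cleavable probe OPA-S-S-alkyne (SILAC labeling time not stated). Probe-modified peptides were CuAAC-biotinylated, captured on neutravidin and eluted with DTT/IAA, then quantified by LC-MS/MS. R = median peptide ratio per lysine (500/50 µM), combined over 3 forward and 3 reverse SILAC replicates. Ratios are capped at 20; R < 2 = hyper-reactive.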
compound,measurement,setting,value
C#CCNC(=O)CCSSCCC(=O)NCCc1ccc(C=O)c(C=O)c1,lysine labeling ratio R10:1,lysine site: K58,3.2
same,lysine labeling ratio R10:1,lysine site: K84,4.81
same,lysine labeling ratio R10:1,lysine site: K457,0.935 (active)
same,lysine labeling ratio R10:1,lysine site: K458,2.96
same,lysine labeling ratio R10:1,lysine site: K585,6.47
same,lysine labeling ratio R10:1,lysine site: K632,5.33
